dFosB activator = enhances mouse delta FosB homodimer DNA binding | P13346 | purified delta FosB, TAMRA-CDK5 oligo fluorescence polarization; percent of positive-control signal above neutral wells | activation, % at 25 µM | actives 0.99% (n = 340,000);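 active means mean activation above about 17%, with every replicate also reaching it, limit read from the data, passing the limit was not always enough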
PvdQ inh = blocks Pseudomonas aeruginosa PvdQ acylase activity; purified PvdQ acylase, fluorescence plate reader; inhibition, % at 10 µM; actives 0.063% (n = 340,000); in the data active means inhibition above about 30%, passing the limit was not always enough;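 further: 0% = vehicle neutral wells and 100% = reference inhibitor wells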
CFTR F508del cor = CFTR F508del correction in bronchial cells. AID 720511. activity (quench increase), % at 7.58 µM. actives 0.36% (n = 350,000). CFBE cells, YFP halide quenching; stimulated with forskolin plus potentiator P3; % fluorescence drop versus neutral controls;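 active means mean added fluorescence quench of at least 8% versus neutral control, with both replicates also reaching 8%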;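 further: cells transiently co-express mutant CFTR-F508del with the halide-sensitive YFP; corrector assay measuring rescue of mutant channel to the surface after 24 h compound exposure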
RAD54 inh = inhibitors of human RAD54 branch migration | Q92698 | RAD54 Holliday junction branch migration, FAM/BHQ fluorescence | inhibition, % at 10.4 µM | actives 0.14% (n = 360,000);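 active means mean normalized replicate activity at least 40 and at least half of replicates scoring 40 or more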;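 further: 0% = median of neutral control wells and 100% = median of positive control wells; inhibitors cause a drop in the FAM fluorescence signal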
N-glyco inh = blocks N-linked glycosylation in D54 reporter cells; D54 ERlucT glycosylation luciferase reporter, 24 h; percent of 100 nM tunicamycin response; AID 588692; actives 0.23% (n = 360,000); reporter increase, % at 12.5 µM;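 active means mean luciferase reporter signal, scaled so untreated is 0 and the glycosylation-blocking control 100, at or above a set limit in every replicate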;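 further: luciferase carries N-glycosylation sites so blocking glycosylation raises the light; 0% = median of neutral control wells and 100% = median of 100 nM tunicamycin wells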
RAD52 anneal inh = inhibitors of human RAD52 DNA annealing. P43351. recombinant RAD52 DNA annealing, FRET fluorescence. inhibition, % at 18.7 µM. actives 0.46% (n = 360,000);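 active means every replicate showing at least 50% inhibition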
Target sequence (P43351 whole entry, looked up): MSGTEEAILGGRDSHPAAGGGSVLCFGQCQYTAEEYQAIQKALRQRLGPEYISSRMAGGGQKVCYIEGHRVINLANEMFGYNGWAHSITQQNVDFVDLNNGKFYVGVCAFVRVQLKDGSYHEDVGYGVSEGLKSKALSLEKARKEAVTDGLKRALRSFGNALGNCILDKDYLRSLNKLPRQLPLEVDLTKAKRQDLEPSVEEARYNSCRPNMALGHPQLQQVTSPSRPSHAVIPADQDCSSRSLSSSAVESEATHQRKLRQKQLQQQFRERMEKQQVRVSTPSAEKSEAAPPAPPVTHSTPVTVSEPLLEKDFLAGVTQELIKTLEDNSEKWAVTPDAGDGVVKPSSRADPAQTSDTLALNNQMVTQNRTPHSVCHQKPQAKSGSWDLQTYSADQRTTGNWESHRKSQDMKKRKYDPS
* = called active by the depositor; nt = not tested or not shown. An excerpt weighted towards active compounds, which were near 1.5% of everything screened.

SMILES	dFosB activator	PvdQ inh	CFTR F508del cor	RAD54 inh	N-glyco inh	RAD52 anneal inh
COc1ccc(S(=O)(=O)Nc2ccc3c(c2)C(=O)N([C@H](C)CO)C[C@@H](C)[C@@H](CN(C)Cc2ccc(C(F)(F)F)cc2)O3)cc1	nt	nt	9.2*	6.8	nt	-25.9
NC(=S)N=Nc1ccc(NN=C(N)N)cc1	29.1*	-12.2	-4.0	45.0	-6.6	25.7
Nc1cc(=O)[nH]c(SCC(=O)Nc2cc(S(=O)(=O)N3CCCCCC3)ccc2Cl)n1	36.5*	0.6	6.8	-2.9	1.3	-35.3
C[C@@H]1CN([C@H](C)CO)S(=O)(=O)c2ccc(C#CC3CC3)cc2O[C@H]1CN(C)Cc1ccccn1	nt	nt	16.7*	-3.9	nt	15.6
C[C@@H]1CN([C@H](C)CO)C(=O)c2cc(C#CCN(C)C)cnc2O[C@H]1CN(C)Cc1cccc(C(=O)O)c1	nt	nt	-2.5	nt	nt	3.7
COc1ccc(C#Cc2ccc([C@H]3[C@H](CO)N4CCCCN(C)C[C@@H]34)cc2)cc1	nt	nt	-1.7	3.3	nt	63.3*
C[C@@H]1CN([C@@H](C)CO)C(=O)c2cc(C3=CCCC3)cnc2O[C@@H]1CN(C)C(=O)Nc1cccc(F)c1	nt	nt	0.3	-1.3	nt	-4.9
COc1ccc(OC)c(-c2cnc(OC(C)(C)C)nc2OC(C)(C)C)c1	-5.3	-2.2	14.2*	-4.5	2.2	2.8
CCC[C@@H](CN1CCC[C@H]1CN1C(N)=NC[C@@H]1Cc1ccccc1)N1C[C@@H](Cc2ccccc2)N(CCCC2CCCC2)C1=N	5.8	-27.5	nt	19.2	5.7	nt
O=S(=O)(c1ccc(Br)cc1)N1CCCc2ccccc21	-1.1	-2.3	10.8*	3.0	2.5	-10.1
O=C1C[C@@](C(=O)NCCN2CCOCC2)(c2ccc([N+](=O)[O-])cc2)[C@@H](c2ccc(CO)cc2I)N1CC12CC3CC(CC(C3)C1)C2	nt	nt	0.9	-11.2	nt	57.8*
O=C(C[C@H]1C[C@@H]2c3cc(NC(=O)C4CCOCC4)ccc3O[C@@H]2[C@H](CO)O1)NCc1ccccc1F	nt	nt	-2.0	0.4	nt	6.1
COC(=O)C[C@@H]1CC[C@@H]2[C@H](COc3ccc(NC(=O)c4cc(C)on4)cc3C(=O)N2C)O1	nt	nt	14.0*	5.8	nt	-12.8
C[C@@H]1CCCCO[C@@H](CN(C)Cc2ccncc2)[C@@H](C)CN([C@H](C)CO)C(=O)c2cc(NC(=O)c3ccncc3)ccc2O1	nt	nt	-2.2	5.6	nt	8.4
COc1cccc(NC(=O)Nc2ccc3c(c2)OC[C@H](C)NC[C@@H](C)[C@@H](OC)CN(C)C3=O)c1	nt	nt	-0.3	-6.1	nt	73.6*
O=C(Nc1ccccc1N1CCOCC1)c1cccc(F)c1	3.5	-12.8	-1.8	-7.0	-0.9	-7.3
Cc1noc(C)c1NC(=O)N(C)C[C@H]1Oc2ccc(NC(=O)Cc3cn(C)c4ccccc34)cc2C(=O)N([C@@H](C)CO)C[C@H]1C	nt	nt	2.8	-44.8	nt	-11.6
O=C(Cn1c(O)c(/C=C2\C=Nc3ccccc32)sc1=O)Nc1ccc2c(c1)OCO2	36.4*	3.8	-4.8	2.3	1.2	-31.8
Nc1nc(NCCCN2CCOCC2)nc(Nc2cccc(Cl)c2)c1[N+](=O)[O-]	63.3*	-19.6	1.8	nt	9.8	-10.4
CNc1c(NS(=O)(=O)c2ccc(F)c(Cl)c2)c(=O)oc2ccccc12	-4.5	-3.2	-3.3	2.8	1.2	-7.6
C/C=C/c1ccc2c(c1)O[C@@H](CN(C)Cc1cccc(F)c1)[C@@H](C)CN([C@@H](C)CO)S2(=O)=O	nt	nt	1.2	-1.2	nt	-1.8
C/C(=N\NC(=O)c1nnn(-c2nonc2N)c1CN1CCCCCC1)c1ccc(Br)cc1	-14.4	14.2	0.1	2.4	0.9	-14.3
C[C@H](CO)N1C[C@H](C)[C@H](CN(C)Cc2ccc(C(=O)O)cc2)OCCCC[C@H](C)Oc2ccc(NC(=O)c3ccncc3)cc2C1=O	nt	nt	-0.2	-0.2	nt	100.7*
O=C(Nc1c(Cl)ccc2nsnc12)c1ccc([N+](=O)[O-])o1	2.8	2.6	-0.8	6.3	46.0*	-3.0
O=C(CN1C(=O)C2C3C=CC(C4CC34)C2C1=O)Oc1ccccc1 (stereo unspecified)	5.2	33.6*	1.4	8.9	2.5	-15.0
C[C@H](CO)N1C[C@H](C)[C@H](CN(C)Cc2ccncc2)OCCCC[C@H](C)Oc2ccc(NC(=O)Nc3ccc4c(c3)OCO4)cc2C1=O	nt	nt	0.0	-1.7	nt	31.2

Source: PubChem
